From PubChem BioAssay (NCI)
This is part of a sample that, as a whole, favours compounds with a hit. Of some 83,000 tested, about 20% had one in any assay.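 Treatment: one concentration, 48 hours, 96-well format. Scoring: percent growth, with anything below 10 considered active.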 Values without a mark were called inactive. Activity calls are given as the source filed them.

System: HCT-116 colon
Assay: NCI-60 one-dose screen, 48 h (100 = growth as untreated, 0 = no growth, -100 = all killed)
Details: 10 µM
Experimental: Growth inhibition of the HCT-116 human tumor cell line is measured as a screen for anti-cancer activity. Cells are grown in 96 well plates and exposed to the test compound for 48 hours. Compounds are tested at a single concentration, which is 10^-5 M for most compounds. The reported endpoint is percent growth (GI% or GIPRCNT), where numbers from 0 - 100% represent growth inhibition, and numbers from -100% - 0 represent cell death. For example, a value of 40 represents 60% growth inhibition. A value of 0 means no net growth occurred over the course of the experiment. A value of -40 indicates 40% of cells at the beginning of the experiment died by the end of the experiment. A value of -100 means all cells are dead at the end of the experiment.
NCI-60 Human Tumor Cell Lines Screen was performed using the standard one-dose NCI protocol, which is described in more detail at https://dtp.cancer.gov/discovery_development/nci-60/default.htm.
Compounds with GIPRCNT values below 10 were considered active. Activity score was based on GIPRCNT using the following formula: […]
Score is 0 for GIPRCNT values of 100 or above, 50 for GIPRCNT values of 0, and 100 for GIPRCNT values of -100.

| SMILES | growth |
| --- | --- |
| Nc1cc(-c2ccncc2)c[nH]c1=O | 97.1% |
| OC[C@H]1OC([S-])[C@H](O)[C@@H](O)[C@@H]1O.[Au+] (stereo not given in full) | 99% |
| CCc1c2c(nc3ccc(OC(=O)N4CCC(N5CCCCC5)CC4)cc13)-c1cc3c(c(=O)n1C2)COC(=O)[C@]3(O)CC | 22% |
| O=C1/C=C/[C@@H](O)[C@@H]2C[C@@H](O)C[C@H]2/C=C/CCC[C@H](CCc2ccc(NC(=S)Nc3ccc4c(c3)C(=O)OC43c4ccc(O)cc4Oc4cc(O)ccc43)cc2)O1 | -37.2% (active) |
| C=C(C)[C@@H]1CC[C@]2(COCCC#N)CC[C@]3(C)[C@H](CC[C@@H]4[C@@]5(C)Cc6c([nH]c7ccccc67)C(C)(C)[C@@H]5CC[C@]43C)[C@@H]12 | 82% |
| O=C(O)c1ccc(-n2cc(CNc3ccc(Cl)cc3)c(-c3ccccc3)n2)cc1 | 85.9% |
| CO[C@H]1CC(O[C@@H]2/C(C)=C/C[C@@H]3C[C@@H](C[C@]4(C=C[C@H](C)[C@@H](C5CCCCC5)O4)O3)OC(=O)[C@@H]3C=C(C)[C@@H](O)[C@H]4OC/C(=C\C=C\[C@@H]2C)[C@]43O)O[C@@H](C)C1O[C@H]1C[C@H](OC)[C@@H](O)[C@H](C)O1 (stereo not given in full) | -98.1% (active) |
| CCOC(=O)c1cc(C(=O)c2ccc(OC)c(OC)c2)n2c1ccc1ccc3cccnc3c12 | 27.2% |
| NS(=O)(=O)c1ccc(Br)cc1 | 81.4% |
| O=C1/C=C/[C@@H](O)[C@@H]2C[C@@H](O)C[C@H]2/C=C/CCC[C@H](CCc2ccc(C(F)(F)F)cc2)O1 | -45.8% (active) |
| O=C1c2c(c3c4ccccc4n(CCCCCCN4CCOCC4)c3c3[nH]c4ccccc4c23)C(=O)N1O | -16% (active) |
| O=C(N/N=C/c1cc([N+](=O)[O-])ccc1O)c1cccc2ccccc12 | 18.4% |
| COc1cc(-c2nn(-c3ccc(NC(=O)NCCCNC(=O)c4ccccc4)cc3)cc2-c2ccncc2)ccc1Cl | 9.58% (active) |
| CCOC(=O)c1cc(C(=O)c2cc(OC)c(OC)c(OC)c2)n2ncc3ccccc3c12 | 50.8% |
| Cc1ccc(Cl)cc1NC(=O)CCl | 62.9% |
| O=C1/C(=C/c2ccc([N+](=O)[O-])s2)Oc2cc(Cl)ccc21 | -17.8% (active) |
| Cc1c2cnccc2c(C)c2c1c1cc(O)ccc1n2C(C)C | -49.4% (active) |
| CC(=O)[C@@]12O[C@](C)(c3ccccc3)O[C@@H]1CC1C3CCC4=CC(=O)CC[C@]4(C)C3CC[C@@]12C (stereo not given in full) | 48.2% |
| Cc1ccc(-n2c(C)nn3c(=O)c4c5c(sc4nc23)CN(C)CC5)cc1 | 93.5% |
| Nc1ccccc1NC(=O)c1ccc(CCCC(=O)Nc2ccc(C3CC3N)cc2)cc1 (stereo not given) | 8.68% (active) |

| SMILES | growth |
| --- | --- |
| COc1ccc(-c2csc(NC(=O)c3ccc(Cc4n[nH]c(=O)c5cccnc45)cc3)n2)cc1 | 91.9% |
| O=C(CCCCCCC(=O)Nc1ccccc1)NO | 4.45% (active) |
| Cc1cc(Br)nnc1Br | 106% |
| COc1ccc2c(c1)OC(N)=C(C#N)C2c1cc(OC)c(OC)c(OC)c1 (stereo not given) | 3.4% (active) |
| CCCN1CN2C(=O)N3CN(CCC)CN4C(=S)N(C1)C2C34 (stereo not given) | 82.9% |
| COc1ccc(-c2nn(-c3cccc(Cl)c3)cc2-c2cc(-c3cccs3)[nH]c(=S)n2)cc1 | 20.4% |
| O=C(COc1cccc(/C=C2\CSc3ccccc3C2=O)c1)c1ccc(Cl)cc1 | -57.8% (active) |
| CC[C@@H](C(=O)[C@@H](C)[C@@H](O)[C@H](C)[C@@H]1O[C@@H]([C@@H](CC)C(=O)N(CC)CC)CC[C@@H]1C)C1O[C@]2(C=CC(=O)[C@]3(CC[C@@](C)([C@H]4CC[C@](O)(CC)[C@H](C)O4)O3)O2)[C@H](C)C[C@@H]1C (stereo not given in full) | 5.97% (active) |
| CCOC(=O)c1cocc1C(=O)O | 103% |
| CCCCC(CC)CN=C(N)NC(N)=NCCCCCCN=C(N)NC(N)=NCC(CC)CCCC (stereo not given) | -85.6% (active) |
| COc1cc2c(Nc3ccc(S(N)(=O)=O)cc3)ncnc2c(OC)c1OC | 108% |
| COC(=O)CC[C@@H](C)[C@H]1CC[C@H]2[C@@H]3CC[C@@H]4C[C@H](O)CC[C@]4(C)[C@H]3C[C@H](O)[C@]12C | 86.7% |
| CCN(CC)CCOc1ccc2c(c1O)C(=O)c1ccccc1C2=O | 44.9% |
| COc1cc(Cc2cc(-c3ccccc3)n[nH]c2=O)cc(OC)c1OC | 16.3% |
| CN1CCN(C2=Nc3ccccc3Oc3ccc(Cl)cc32)CC1 | 92.4% |
| Nc1ncnc2c1ncn2C1(CO)OCC(O)C(O)C1O (stereo not given) | 108% |
| C(=N\Nc1ncnc2sc3c(c12)CCNC3)/c1cccc2ccccc12 | 8.77% (active) |
| C[C@@H](C[C@H](CCO)c1ccccc1)c1ccc2ccccc2c1 | -94.3% (active) |
| CS(=O)(=O)c1nccc(-c2c(-c3ccc(OCCc4ccccc4)cc3)nc3sccn23)n1 | 99.6% |
| COc1cc(-c2ccc(N=Nc3ccc4c(S(=O)(=O)O)ccc(N)c4c3O)c(OC)c2)ccc1N=Nc1ccc2c(S(=O)(=O)O)ccc(N)c2c1O | 114% |
